Data published in ChEMBL document CHEMBL4888484, “Replenishing the malaria drug discovery pipeline: Screening and hit evaluation of the MMV Hit Generation Library 1 (HGL1) against asexual blood stage Plasmodium falciparum ,using a nano luciferase reporter read-out” (2022).
In all, about 4,800 compounds went through this assay and about 420 (8.8%) showed an effect of 50% or more. This is one part of a sample in which strong results are shown more often than they occur.

test system: Plasmodium falciparum; experiment: Confirmatory screen in NF54 nanoGlo assay, in single point, at 2uM, 72h; format: functional, Erythrocyte; settings: timepoint 72 hour

SMILES	% Inhibition
COc1ccc(-n2nc(C)c3c2NC(=O)C[C@@H]3c2ccc3c(c2)OCO3)cc1	-5%
O=C(NC1CC1)c1cn(CC2(O)CCN(Cc3ccccc3)CC2)nn1	0%
COc1ccc(-c2cc3c(N4CCN(C)CC4)nccn3n2)cc1OC	1%
COc1cc(NC(=O)N[C@@H](C)C(=O)N2CCc3ccccc32)cc(OC)c1	4%
COc1ccc(C2=NC3(CCN(Cc4ccccc4)CC3)N[C@H](c3cc(Cl)ccc3O)C2)cc1	24%
Cc1nn(C)c(C)c1S(=O)(=O)N1CCCN(c2ccc(F)c(F)c2)CC1	3%
CNc1nc(C)cc(C(=O)Nc2ccc(Cl)cc2NC(C)=O)n1	2%
Cc1ccccc1S(=O)(=O)NCc1nnc(C(=O)Nc2ccc(F)cc2F)s1	-5%
Cc1cc[n+]2c(-c3ccccc3)cc(-c3ccccc3)nc2c1	62%
O[C@@]1(CN2CCC(COc3ccc4c(c3)CCC4)CC2)CCCNC1	52%
Cc1c(NC(=O)CCc2ccsc2)nnn1Cc1ccccc1F	-10%
N#CCC(=O)Nc1nc(-c2ccc(Oc3ccccc3)cc2)cs1	-4%
O=C(C[C@@]1(O)C(=O)N(Cc2ccc(Cl)cc2Cl)c2ccccc21)c1ccccn1	-10%
Cn1c(CCNC(=O)CCc2cccnc2)nc2cc(Cl)ccc21	-3%
COc1ccccc1C(=O)NC1=NN2C(=NC(c3ccc(Cl)cc3)=C[C@H]2c2ccc(Cl)cc2)N1	94%
O=C(Cc1ccc(Cl)cc1Cl)N1CCc2[nH]nc(C(=O)N3CCN(c4ccccc4)CC3)c2C1	-1%
CCCOc1ccc(Nc2cc(C)nc3ccc(Cl)cc23)cc1	42%
CCN(CC)S(=O)(=O)c1ccc2c(c1)CCCN2C(=O)c1ccc2ccccc2c1	1%
Clc1cccc(N2CCN(Cc3ccc(OC4CCNCC4)cc3)CC2)c1	27%
CC(=O)Nc1ncc(Br)cc1C	3%
Cc1cc(=O)n(CC(=O)N2CCC(C)CC2)c(-c2ccc(F)cc2)n1	-4%
Cc1cnc(C(=O)N2CCC[C@H]2c2nc(C3CCOCC3)no2)cn1	0%
COC(=O)c1cc(Cl)c(Cl)cc1N	-6%
O=C(Nc1ccn(Cc2cccnc2)n1)c1ccc(-c2ccccc2F)o1	-2%
Cc1cc(C)cc(NC(=O)CCn2c(=O)cc(C(F)(F)F)c3cn(C(C)C)nc32)c1	-14%

SMILES	% Inhibition
Cc1cc(N2C[C@H]3CC[C@@H](C2)[C@H]3N(C)C)nc(Nc2cccc(O)c2)n1	44%
COc1cccc(-c2nc(C)c(C(=O)Nc3nc(C(C)C)n[nH]3)s2)c1	74%
CC1CC(C)CC2(C1)NC(=O)N(CCC1OCCO1)C2=O (stereo not given)	-1%
COc1ccc(Cn2nc(C)n(-c3cccc(F)c3)c2=O)cc1	-1%
N#C[C@@H](C(=O)NCc1cccnc1)c1nc(-c2ccccc2)cs1	-1%
Cc1ccc(C(=O)C[n+]2cc(-c3ccc(-c4ccccc4)cc3)n(C)c2N)cc1	4%
Cc1ccc(CC(=O)N2CCC(NC(=O)OC(C)(C)C)CC2C)o1 (stereo not given)	-7%
CN1CCC(N2CCN(Cc3ccc4cc(O)ccc4c3)CC2)CC1	46%
O=C(NCC1CCOCC1)c1ccc2n[nH]c(=O)n2c1	-1%
c1cncc(CN2CCN(C3CCCCCC3)CC2)c1	3%
Cc1cc(-c2ccccc2)nc(O)c1S(C)(=O)=O	-3%
O=C(COc1ccc(Cl)cc1)n1c2ccccc2c2ccccc21	-3%
Cc1nn(CCC(=O)NC2CCCC2)cc1Br	-10%
COc1ccc(COC(=O)c2cccnc2C)cn1	-9%
O=C(c1ccccc1OCC1CC1)N1CC(O)C1	-5%
CC(C)c1nc(C(=O)Nc2ccccc2CN2CCNC2=O)cs1	3%
Oc1ccccc1-c1cnc(C(F)(F)F)s1	94%
Cc1nc(N)nc(C)c1C(=O)Nc1ccc(Nc2ncccn2)cc1	46%
O=C(CC1CCOCC1)NCc1ccccn1	-11%
COc1cccc(C2C(NC(=O)c3ccoc3)CCN2C2CC2)c1 (stereo not given)	-10%
Cc1ccnc(CNC(=O)N[C@H]2CCc3ccc(F)cc32)c1	-10%
COc1cccc(-c2cc3c(N4CC=C(c5ccccc5)CC4)nccn3n2)c1	-2%
CC[C@@H](c1ccncc1)N(C)Cc1cc(-c2ccc(Cl)cc2)no1	-6%
CN(C)c1ccc(C(=O)N[C@@]2(C)CCS(=O)(=O)C2)cc1	-6%
O=C(NCc1cccc(Br)c1)c1ccc(Cl)c(-n2cnc3cccnc32)c1	-1%

SMILES	% Inhibition
O=C(Nc1nc2ccccc2[nH]1)C1CCN(c2cc3c(nn2)CCC3)CC1	5%
CNC(=O)c1cnc(C=Cc2cnc(-c3cccnc3)s2)s1	0%
COc1ccc(-c2cc(C(=O)N[C@H]3CCN(c4ccc(=O)[nH]n4)C3)c(C)n2C)cc1	69%
O=C(Nc1cc(-c2onc3c2CCCC3)cc(C(F)(F)F)c1)c1cncc(Br)c1	95%
CNc1nc(NCc2ccccc2)nc2ccccc12	78%
Cc1ccc(S(=O)(=O)c2c(NS(=O)(=O)c3ccc(F)cc3)n(CCc3ccccc3)c3nc4ccccc4nc23)cc1	100%
CC(C)c1nc(C(=O)Nc2[nH]c(=O)ncc2F)cs1	92%
COc1ccc(C(=O)N2CC[C@H](CC(=O)N3CCOCC3)C2)cc1	-9%
COc1cccc(CNCCCn2ccnc2)c1OCc1ccc(F)cc1	6%
O=C(c1ccccc1)n1c(=O)n(C(=O)c2ccccc2)c2ccccc21	6%
COc1ccc(-c2nnc(COc3ccc(-c4ccccc4)cc3)s2)cc1	-7%
O=C(NCc1cc(F)cc(F)c1)c1csc(C(=O)NC2CC2)n1	-6%
O=C1NC(=O)[C@]2(CCOc3ccc(F)cc32)N1	-3%
CC(C)CN(CC(C)(C)C)C(=O)c1cc[nH]n1	-6%
Cc1c(NC(=O)CC(C)(C)CC(=O)N2CCN(c3ccccc3F)CC2)c(=O)n(-c2ccccc2)n1C	2%
Cc1nc(-c2ccc(NCc3cc4ccccc4o3)nc2)[nH]c(=O)c1C	-10%
Cc1cc(N(C)CCC2CC2)nc([C@H](C)N(C)CCC2CC2)n1	52%
Cc1oc(-c2ccn[nH]2)cc1S(=O)(=O)Nc1ccc(F)c(Cl)c1	40%
O=S1(=O)CCN(C2CCN(Cc3c(F)cccc3F)CC2)CC1	4%
COc1cc(C)c2[nH]c3c(c(=O)c2c1)CN(CC(=O)Nc1ccc2c(c1)OCCO2)CC3	16%
Clc1ccccc1COc1ccc(CNC2CCCCC2)cc1	-2%
NS(=O)(=O)c1ccc(CCNc2nc(-c3ccccc3)nc3ccccc23)cc1	-2%
COc1ccc(CC[C@](C)(O)c2cc(C(N)=O)no2)cc1	-9%
COc1nc(NC2CCS(=O)(=O)CC2)ncc1F	75%
CCCn1nccc1C(=O)NCCCn1ncc2c(C)cccc21	-2%

SMILES	% Inhibition
N[C@H]1C[C@@H](c2cc(N3CCN(C4CCCCC4)CC3)nc(N3CCCC3)n2)C1	44%
COc1ccc(N2CCN(Cc3cc(-c4ccc(Cl)cc4)no3)CC2)cc1	-22%
Cc1ncsc1C(=O)N1CCC2(CCCCC2)C1	-14%
COCc1cc2nn(CC(=O)Nc3ccc(F)cc3C)c(=O)n2c(-c2ccccc2)n1	-15%
Cc1nn(C)c(C)c1-c1cc(C(=O)Nc2sc3c(c2C#N)CCCC3)c2ccccc2n1	-13%
Cc1ccc(CN2C(=O)[C@@H]3CCCN3c3ccc(C(F)(F)F)cc32)cc1	-17%
Cc1ccc(CNC2CCN(C)CC2)c(OCc2ccco2)c1	-3%
COc1ccc(OC)c(NC(=O)CN2CCc3[nH]c4ccc(F)cc4c(=O)c3C2)c1	72%
COc1ccc2c(O)cc(-c3ccccc3)nc2c1	-2%
O=C1CCN(C(=O)C2(c3cccc(Cl)c3)CCCC2)CCN1	2%
CCC(C)(C)c1ccc(OCC(=O)Nc2cccc(C(=O)CC(=O)Nc3ccc(Oc4ccccc4)cc3)c2)c(C(C)(C)CC)c1	-4%
CCOCCc1nc(-c2ccccn2)c(CCOCC)nc1-c1ccccn1	10%
Cc1nc2c(-c3ccco3)nc(=O)n(CC(=O)Nc3cccc4ccccc34)c2s1	-8%
CC(=O)Nc1cc2c(cc1NC(C)=O)N(C(C)=O)CC2	-15%
COc1ccc([C@H]2[C@H](C(=O)NC3CCCCCC3)CCC(=O)N2C)cc1	-8%
COc1ccc(NC(=O)CCC(=O)N2CCc3ccccc3C2)cc1	3%
CN(C)CCN(C)c1ccc(Br)cc1NCc1cncn1C	16%
Cc1nn(C)c(C)c1S(=O)(=O)N1CC[C@]2(CCN(c3cccnc3)C2)C1	1%
c1coc(CNc2nc(Nc3cccc4ccccc34)nc3ccccc23)c1	20%
Cc1ccc2c(c1)[C@@H](O)C[C@@H](C)N2C(=O)c1ccco1	-7%
O=S1(=O)NC(c2ccccc2)(c2ccccc2)c2ccccc21	1%
Cn1nc(C(=O)N2CCCCC[C@H]2C2CCCCC2)ccc1=O	-10%
O=C(c1ccc2c(c1)OCO2)N1CCn2c1nc1ccccc12	65%
C=CCCCNc1ccc(C(N)=O)c(F)c1	-1%
Cn1c(=O)c2ccnn2c2ccc(C(=O)NC3CCN(Cc4ccccc4)CC3)cc21	23%
